In the first test the target is T1, GST-Nv-NF-kB (Ser allele) (Nematostella vectensis, UniProt A7UNT2 2-411).
T1 sequence: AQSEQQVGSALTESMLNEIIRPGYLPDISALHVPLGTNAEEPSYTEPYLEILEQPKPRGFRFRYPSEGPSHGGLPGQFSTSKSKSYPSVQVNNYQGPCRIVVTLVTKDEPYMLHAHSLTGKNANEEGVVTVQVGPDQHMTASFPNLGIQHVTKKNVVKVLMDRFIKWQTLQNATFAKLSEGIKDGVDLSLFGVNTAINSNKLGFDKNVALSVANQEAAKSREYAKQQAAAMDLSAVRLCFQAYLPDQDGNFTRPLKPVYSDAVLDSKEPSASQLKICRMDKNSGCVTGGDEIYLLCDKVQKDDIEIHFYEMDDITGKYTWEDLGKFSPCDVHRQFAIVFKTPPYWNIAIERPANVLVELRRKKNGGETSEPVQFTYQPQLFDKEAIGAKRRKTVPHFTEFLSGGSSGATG
In words: protein-binding microarray (PBM); PBM: ~300 nM protein, 6 mM HEPES pH 7.8, 80 mM KCl, 0.5 mM EDTA, 0.5 mM EGTA, 6% glycerol, 35 ng/ul poly-dIdC, 1% milk, 1 h, room temperature; Ap Aiptasia and Nv Nematostella (sea anemones) / Co Capsaspora / Aq Amphimedon (sponge) / Dm Drosophila / Hu human; RHD is the Rel homology domain; high values mean tight binding. The conditions noted are these: dsDNA, one strand shown.
In turn, “CCGATTAACATCAAGTTTACCCCTGATGTTAATCGGGTCTTGATTCGCTTGACGCTGCTG” displayed a binding signal of 3.57 z-score. “CCGATTAACATCAGGGGAGTGTATGATGTTAATCGGGTCTTGATTCGCTTGACGCTGCTG”: the binding signal was found to be 4.51 z-score. In turn, “CCGATTAACATCACATATACCCCTGATGTTAATCGGGTCTTGATTCGCTTGACGCTGCTG” had a binding signal of 1.38 z-score.

In turn, “CCGATTAACATCATGGGTGGGAATGATGTTAATCGGGTCTTGATTCGCTTGACGCTGCTG” gave a binding signal of 1.12 z-score. Regarding “CCGATTAACATCACCCAGGGAAATGATGTTAATCGGGTCTTGATTCGCTTGACGCTGCTG”, the binding signal was found to be 1.97 z-score. Still for that read-out and setting: with “CCGATTAACATCAAATATACCCATGATGTTAATCGGGTCTTGATTCGCTTGACGCTGCTG” the figure was 1.7 z-score. The same measure, in the same setting: with “CCGATTAACATCAATTCCCATGATGATGTTAATCGGGTCTTGATTCGCTTGACGCTGCTG” the figure was 1.33 z-score; with “CCGATTAACATCAAAAAAAATCCTGATGTTAATCGGGTCTTGATTCGCTTGACGCTGCTG”, 1.23 z-score. Same read-out and setting: with “CCGATTAACATCAGTAATTCCCATGATGTTAATCGGGTCTTGATTCGCTTGACGCTGCTG” the figure was 3.61 z-score; with “CCGATTAACATCAGATCTTCCCCTGATGTTAATCGGGTCTTGATTCGCTTGACGCTGCTG”, 6.54 z-score. Sequence “CCGATTAACATCAATGTCGGTGGTGATGTTAATCGGGTCTTGATTCGCTTGACGCTGCTG” gave a binding signal of 1.08 z-score.

For the next test, the target named is GST-Hu-p50 (Homo sapiens, UniProt P19838 7-356). The test is described as above. The conditions noted are these: dsDNA, one strand shown.
Chain of GST-Hu-p50 (P19838 7-356): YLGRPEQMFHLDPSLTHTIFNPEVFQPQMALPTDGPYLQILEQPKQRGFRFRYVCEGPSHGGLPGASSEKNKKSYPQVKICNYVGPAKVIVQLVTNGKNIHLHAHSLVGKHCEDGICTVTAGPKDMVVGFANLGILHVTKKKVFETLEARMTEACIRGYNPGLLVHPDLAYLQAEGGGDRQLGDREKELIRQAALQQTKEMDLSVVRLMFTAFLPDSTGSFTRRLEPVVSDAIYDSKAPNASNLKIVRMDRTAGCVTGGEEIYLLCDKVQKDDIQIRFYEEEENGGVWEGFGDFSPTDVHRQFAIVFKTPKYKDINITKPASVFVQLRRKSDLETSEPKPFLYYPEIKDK
Sequence “CCGATTAACATCAAGGGGGGTGGTGATGTTAATCGGGTCTTGATTCGCTTGACGCTGCTG” returned a binding signal of 4.27 z-score.

“CCGATTAACATCAGGGGATAAAATGATGTTAATCGGGTCTTGATTCGCTTGACGCTGCTG” came in with a binding signal of 3.95 z-score. Same read-out and setting: with “CCGATTAACATCAAAAAAAGTACTGATGTTAATCGGGTCTTGATTCGCTTGACGCTGCTG” the figure was 1.52 z-score; with “CCGATTAACATCACCTCTTTCCCTGATGTTAATCGGGTCTTGATTCGCTTGACGCTGCTG”, 2.44 z-score. On to “CCGATTAACATCAATATAGTCCCTGATGTTAATCGGGTCTTGATTCGCTTGACGCTGCTG”, for which the binding signal was 3.8 z-score. On the same count and under the same terms, with “CCGATTAACATCAACCCCCGGCTTGATGTTAATCGGGTCTTGATTCGCTTGACGCTGCTG” the figure was 3.29 z-score.

“CCGATTAACATCAGGGGATTAGATGATGTTAATCGGGTCTTGATTCGCTTGACGCTGCTG” yielded a binding signal of 4.35 z-score. Turning to “CCGATTAACATCAAGGGGGTGACTGATGTTAATCGGGTCTTGATTCGCTTGACGCTGCTG”, the binding signal amounted to 3.9 z-score. Still for that read-out and setting: with “CCGATTAACATCACGGGGAGTCCTGATGTTAATCGGGTCTTGATTCGCTTGACGCTGCTG” the figure was 3.39 z-score. Still for that read-out and setting: with “CCGATTAACATCAACTGGGAAAATGATGTTAATCGGGTCTTGATTCGCTTGACGCTGCTG” the figure was 2 z-score; with “CCGATTAACATCAGGGGGAGAGATGATGTTAATCGGGTCTTGATTCGCTTGACGCTGCTG”, 4.17 z-score. On the same count and under the same terms, with “CCGATTAACATCAGACTGGGAAATGATGTTAATCGGGTCTTGATTCGCTTGACGCTGCTG” the figure was 1.43 z-score; with “CCGATTAACATCAGGGATCCCCATGATGTTAATCGGGTCTTGATTCGCTTGACGCTGCTG”, 4.35 z-score; with “CCGATTAACATCACATCTTTCCCTGATGTTAATCGGGTCTTGATTCGCTTGACGCTGCTG”, 2.43 z-score. Regarding “CCGATTAACATCACCGAATTTCCTGATGTTAATCGGGTCTTGATTCGCTTGACGCTGCTG”, the binding signal was 2.56 z-score. Still for that read-out and setting: with “CCGATTAACATCAAGGGATTCCCTGATGTTAATCGGGTCTTGATTCGCTTGACGCTGCTG” the figure was 3.73 z-score. On the same count and under the same terms, with “CCGATTAACATCAAAATTCCACCTGATGTTAATCGGGTCTTGATTCGCTTGACGCTGCTG” the figure was 3.61 z-score; with “CCGATTAACATCAGGGAATCTCATGATGTTAATCGGGTCTTGATTCGCTTGACGCTGCTG”, 2.5 z-score; with “CCGATTAACATCAAGAATTCCCATGATGTTAATCGGGTCTTGATTCGCTTGACGCTGCTG”, 4.34 z-score. The same measure, in the same setting: with “CCGATTAACATCAGAATTACCCATGATGTTAATCGGGTCTTGATTCGCTTGACGCTGCTG” the figure was 2.83 z-score. Regarding “CCGATTAACATCAGGAGTTACCCTGATGTTAATCGGGTCTTGATTCGCTTGACGCTGCTG”, the binding signal turned out to be 2.44 z-score. The same measure, in the same setting: with “CCGATTAACATCAGGGGAACACATGATGTTAATCGGGTCTTGATTCGCTTGACGCTGCTG” the figure was 3.37 z-score. Same read-out and setting: with “CCGATTAACATCAATTTGGGAAATGATGTTAATCGGGTCTTGATTCGCTTGACGCTGCTG” the figure was 1.3 z-score; with “CCGATTAACATCAAGGATTCCCGTGATGTTAATCGGGTCTTGATTCGCTTGACGCTGCTG”, 2.13 z-score. Same read-out and setting: with “CCGATTAACATCAGGGACGGAAATGATGTTAATCGGGTCTTGATTCGCTTGACGCTGCTG” the figure was 2.19 z-score.

For “CCGATTAACATCAAACACCCCCCTGATGTTAATCGGGTCTTGATTCGCTTGACGCTGCTG”, the binding signal amounted to 4.57 z-score. Same read-out and setting: with “CCGATTAACATCAGGACTTCCCATGATGTTAATCGGGTCTTGATTCGCTTGACGCTGCTG” the figure was 1.76 z-score; with “CCGATTAACATCACGGACTCCCCTGATGTTAATCGGGTCTTGATTCGCTTGACGCTGCTG”, 3.34 z-score; with “CCGATTAACATCAAGTTTACCCCTGATGTTAATCGGGTCTTGATTCGCTTGACGCTGCTG”, 3.2 z-score. In turn, “CCGATTAACATCAGGGGAGTGTATGATGTTAATCGGGTCTTGATTCGCTTGACGCTGCTG” displayed a binding signal of 3.04 z-score. “CCGATTAACATCACATATACCCCTGATGTTAATCGGGTCTTGATTCGCTTGACGCTGCTG” showed a binding signal of 2.14 z-score. Sequence “CCGATTAACATCATGGGTGGGAATGATGTTAATCGGGTCTTGATTCGCTTGACGCTGCTG” had a binding signal of 1.32 z-score.

“CCGATTAACATCACCCAGGGAAATGATGTTAATCGGGTCTTGATTCGCTTGACGCTGCTG”: the binding signal came out at 2.01 z-score. Same read-out and setting: with “CCGATTAACATCAAATATACCCATGATGTTAATCGGGTCTTGATTCGCTTGACGCTGCTG” the figure was 1.83 z-score; with “CCGATTAACATCAATTCCCATGATGATGTTAATCGGGTCTTGATTCGCTTGACGCTGCTG”, 1.61 z-score; with “CCGATTAACATCAAAAAAAATCCTGATGTTAATCGGGTCTTGATTCGCTTGACGCTGCTG”, 1.51 z-score. For “CCGATTAACATCAGTAATTCCCATGATGTTAATCGGGTCTTGATTCGCTTGACGCTGCTG”, the binding signal was 3 z-score. The same measure, in the same setting: with “CCGATTAACATCAGATCTTCCCCTGATGTTAATCGGGTCTTGATTCGCTTGACGCTGCTG” the figure was 5.04 z-score.

On to “CCGATTAACATCAATGTCGGTGGTGATGTTAATCGGGTCTTGATTCGCTTGACGCTGCTG”, for which the binding signal is 1.95 z-score.

The values are drawn from publication PMC5700166.
